According to PubChem BioAssay (EPA / NIEHS):
Activity calls are given as the source filed them. Rule for the calls: active = hit-call score of the fitted dose curve at least 0.9, where 1 is the maximum; inconclusive = response in the unintended direction; inactive = score below 0.9.

Assay: CPHEA_Stoker_NIS_Cytotoxicity: Cytotoxicity Assessment for CPHEA's Radioactive Iodide Uptake (RAIU) Assay for Sodium/Iodide Symporter (NIS) Inhibition, Stoker and Laws Labs (AID 2283897);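 for AC50: active means loss of ATP signal versus DMSO meaning cytotoxicity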
Experimental: CPHEA_Stoker_NIS is a cell-based, single-readout assay that uses hNIS-HEK293T-EPA, a novel human kidney cell line expressing human NIS, with measurements taken at 2 hours after chemical dosing in a 96-well plate. This radioactive iodide uptake (RAIU) assay is used to identify inhibitors of NIS-mediated iodide uptake. A parallel cytoxicity assay (Cell Titer Glo, Promega) was also run in the same cell line.CPHEA_Stoker_NIS_Cytotoxicity is one of 2 assay components measured from the CPHEA_Stoker_NIS assay. It is designed to make measurements of atp content, a form of viability reporter, as detected with bioluminescence signals by Luciferase-coupled ATP quantitation technology.Data from the assay component CPHEA_Stoker_NIS_Cytotoxicity was analyzed at the endpoint, CPHEA_Stoker_NIS_Cytotoxicity, in the positive analysis fitting direction relative to DMSO as the negative control and baseline of activity. Using a type of viability reporter, measures of ATP content for loss-of-signal activity can be used to understand the viability. To generalize the intended target to other relatable targets, this assay endpoint is annotated to the cell cycle intended target family, where the subfamily is cytotoxicity.
hNIS-HEK293T-EPA cells were seeded with a MultiFlo FX dispenser (BioTek, Winooski, VT) into ScintiPlate-96 microplates (Perkin Elmer, Waltham, MA) at a density of 4.0x10^4 cells per well in 200uL growth media and incubated for 40 hours before experimentation. On day of the assay, carrier-free 125I (Perkin-Elmer, Waltham, MA; specific activity: 17.4Ci/mg) was diluted with Hanks' balanced salt solution (Sigma, St. Louis, MO) supplemented with 10mM HEPES (uptake buffer; pH 7.4) at 5uCi/mL (288pg 125I/mL uptake buffer; 2.30nM). The assay was initiated by washing cells twice with 200uL uptake buffer using a 96-well Tecan HydroSpeed plate washer (Tecan, Mannedorf, Switzerland). Uptake buffer (59.7uL) was then added back to each well. Chemical samples (350nL at 200X) were administered using the HDR tool as previously described to achieve a 1X chemical/0.5% final DMSO concentration with subsequent addition of 10uL of 125I dilution (final [125I]: 329pM; 2.88pg/well) for a final reaction volume of 70uL/well. Cells were incubated at room temperature for 2 hours and then washed twice with 200uL ice cold uptake buffer. All uptake buffer was aspirated from wells, plates were sealed, and read on a MicroBeta2 plate reader (Perkin Elmer, Waltham, MA) using a detection protocol to measure CPM corresponding to intracellular 125I concentration. Each chemical concentration (0.001, 0.01, 0.1, 1.0, 10, and 100uM) was assayed in triplicate with three independent biological replicate plates (3 sequential cell passages). Additionally, a concentration response of NaClO4 (0.001, 0.01, 0.1, 1.0, 10, and 100uM) served as a positive control inhibition curve on each RAIU assay plate. DMSO control wells were assayed on each plate as a measure of maximum iodide uptake for normalization and determination of intra- and inter-assay variation. (Toxicol In Vitro, 2017, 40:66-78).

| Structure (SMILES) | AC50 | outcome |
| --- | --- | --- |
| C=C(C)CN(CC)c1c([N+](=O)[O-])cc(C(F)(F)F)cc1[N+](=O)[O-] | 9.92 µM (active) |  |
| CC(C)Oc1cccc(NC(=O)c2ccccc2C(F)(F)F)c1 |  | inactive |
| CCN(CC)C(=O)C(C)Oc1cccc2ccccc12 (configuration not stated) |  | inactive |
| CSC(=O)c1c(C(F)F)nc(C(F)(F)F)c(C(=O)SC)c1CC(C)C |  | inactive |
| CCOP(=O)(OCC)Oc1nc(Cl)c(Cl)cc1Cl |  | inactive |
| CCN(CC)c1nc(C)cc(OP(=S)(OC)OC)n1 |  | inactive |
| Cc1ccc(N=CN(C)C=Nc2ccc(C)cc2C)c(C)c1 |  | inactive |
| CC1(C)CON(Cc2ccccc2Cl)C1=O |  | inactive |
| CCCCOCN(C(=O)CCl)c1c(CC)cccc1CC |  | inactive |
| O=C1C2CC=CCC2C(=O)N1SC(Cl)(Cl)Cl (configuration not stated) |  | inactive |
| Clc1cccc(C(Cl)(Cl)Cl)n1 |  | inactive |
| CC(C)N1C(=O)N(c2ccccc2)CSC1=NC(C)(C)C | 40.8 µM (active) |  |
| CC(C)=CC1C(C(=O)OCc2coc(Cc3ccccc3)c2)C1(C)C (configuration not stated) |  | inactive |
| CCNP(=S)(OC)O/C(C)=C/C(=O)OC(C)C (configuration not stated) |  | inactive |
| C=CCOC(=O)C(C)(C)OC(=O)c1cc(-n2c(=O)cc(C(F)(F)F)n(C)c2=O)ccc1Cl |  | inactive |
| CCCCC(C#N)(Cn1cncn1)c1ccc(Cl)cc1 (configuration not stated) |  | inactive |

| Structure (SMILES) | AC50 | outcome |
| --- | --- | --- |
| CCOc1cc(C(C)(C)C)ccc1C1COC(c2c(F)cccc2F)=N1 (configuration not stated) |  | inactive |
| COP(=S)(OC)SCn1nnc2ccccc2c1=O |  | inactive |
| Nc1c(Cl)c(Cl)nc(C(=O)O)c1Cl |  | inactive |
| CCOC(=O)C(C)OC(=O)c1cc(Oc2ccc(C(F)(F)F)cc2Cl)ccc1[N+](=O)[O-] (configuration not stated) |  | inactive |
| CCOc1nc(F)cc2nc(S(=O)(=O)Nc3c(Cl)cccc3Cl)nn12 |  | inactive |
| O=C(Nc1ccccc1-c1ccc(Cl)cc1)c1cccnc1Cl |  | inactive |
| CCCCC(O)(Cn1cncn1)c1ccc(Cl)cc1Cl (configuration not stated) |  | inactive |
| COc1ccc(-c2ccccc2)cc1NNC(=O)OC(C)C |  | inactive |
| CC1(C)C(C=C(Cl)Cl)C1C(=O)OC(C#N)c1cccc(Oc2ccccc2)c1 (configuration not stated) |  | inactive |
| CC1(C)C(C(=O)OC(C#N)c2cccc(Oc3ccccc3)c2)C1(C)C (configuration not stated) |  | inactive |
| CCOP(=S)(OCC)Oc1nc(Cl)n(C(C)C)n1 |  | inactive |
| COP(=S)(OC)Oc1ccc([N+](=O)[O-])c(C)c1 |  | inactive |
| OC(c1ccc(Cl)cc1)(c1ccc(Cl)cc1)C(Cl)(Cl)Cl | 50 µM (active) |  |
| CO/N=C(/C1=NOCCO1)c1ccccc1Oc1ncnc(Oc2ccccc2Cl)c1F | 10.9 µM (active) |  |
| COC(=O)c1c(C(F)F)nc(C(F)(F)F)c(C2=NCCS2)c1CC(C)C |  | inactive |
| N#Cc1c[nH]cc1-c1cccc2c1OC(F)(F)O2 |  | inactive |
